Inconclusive results are not listed. Some compounds were tested as several samples or in several runs, with calls that do not always agree. Activity calls are given as the source filed them. How the source made its calls: active means hit-call score of the fitted dose curve at least 0.9, where 1 is the maximum; inconclusive means response in the unintended direction; inactive means score below 0.9.
Assays:
[1] = molecular target: bovine Estrogen Receptor (ER), ESR1 (gene 407238) (UniProt P49884); assay: NVS_NR_bER: NovaScreen (NVS) Nuclear Receptor Binding Assay for bovine Estrogen Receptor (ER) (AID 2283345);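 further: actives lower the bound radioligand count which means they displace the ER ligand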
Chain of bovine Estrogen Receptor (ER), ESR1 (gene 407238) (P49884 whole entry, looked up): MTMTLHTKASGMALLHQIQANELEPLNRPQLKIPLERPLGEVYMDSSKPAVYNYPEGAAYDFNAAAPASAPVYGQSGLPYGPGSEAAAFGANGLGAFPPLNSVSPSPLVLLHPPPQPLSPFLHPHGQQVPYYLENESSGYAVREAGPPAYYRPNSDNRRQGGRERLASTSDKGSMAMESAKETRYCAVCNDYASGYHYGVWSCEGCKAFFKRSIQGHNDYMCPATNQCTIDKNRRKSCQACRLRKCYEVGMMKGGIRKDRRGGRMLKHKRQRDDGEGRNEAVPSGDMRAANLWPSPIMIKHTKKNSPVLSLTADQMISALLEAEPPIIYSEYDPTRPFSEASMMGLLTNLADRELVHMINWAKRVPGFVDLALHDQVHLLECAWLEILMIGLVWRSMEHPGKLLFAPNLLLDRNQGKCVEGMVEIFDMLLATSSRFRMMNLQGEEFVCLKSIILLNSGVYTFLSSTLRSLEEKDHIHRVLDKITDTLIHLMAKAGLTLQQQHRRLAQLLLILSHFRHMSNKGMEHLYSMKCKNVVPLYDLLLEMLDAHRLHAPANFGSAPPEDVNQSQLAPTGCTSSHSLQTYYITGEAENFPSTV
Method in brief: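 Cell-free radioligand binding with receptor from bovine uterine membranes, read by scintillation counting 18 h after dosing. Loss of specific binding was scored against DMSO; primary screen at 25 uM in duplicate, actives then run as concentration series.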

[2] = molecular target: Estrogen receptor (Homo sapiens) (UniProt P03372); assay: NVS_NR_hER: NovaScreen (NVS) Nuclear Receptor Binding Assay for human Estrogen Receptor (ER) (AID 2283348)
Chain of Estrogen receptor (Homo sapiens) (P03372 whole entry, looked up, the tested form may be a part): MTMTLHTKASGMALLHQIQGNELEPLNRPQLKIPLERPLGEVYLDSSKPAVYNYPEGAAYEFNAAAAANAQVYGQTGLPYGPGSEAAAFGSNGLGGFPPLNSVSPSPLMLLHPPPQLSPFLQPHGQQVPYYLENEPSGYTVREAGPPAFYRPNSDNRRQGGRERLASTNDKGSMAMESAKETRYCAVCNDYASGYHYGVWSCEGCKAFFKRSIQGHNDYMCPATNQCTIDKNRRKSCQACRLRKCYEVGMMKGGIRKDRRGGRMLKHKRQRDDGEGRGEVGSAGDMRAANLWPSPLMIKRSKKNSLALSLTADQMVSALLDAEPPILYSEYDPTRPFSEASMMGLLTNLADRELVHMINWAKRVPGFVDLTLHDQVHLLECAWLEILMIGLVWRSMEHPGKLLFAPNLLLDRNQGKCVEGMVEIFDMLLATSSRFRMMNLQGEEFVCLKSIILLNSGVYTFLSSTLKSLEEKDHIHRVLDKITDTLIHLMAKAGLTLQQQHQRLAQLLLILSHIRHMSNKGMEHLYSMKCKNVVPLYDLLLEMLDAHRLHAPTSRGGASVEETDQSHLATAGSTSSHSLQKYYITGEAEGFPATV
Method in brief: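 Scintillation signal from bound radioligand was measured 18 hours after chemical addition to cell-free MCF7 protein extracts, with DMSO as baseline. Activity was scored as signal loss; compounds ran first at 25 uM in duplicate.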

[3] = molecular target: Estrogen receptor (Homo sapiens) (UniProt P03372); assay: OT_ER_ERaERa_1440: Odyssey Thera (OT) 24-hour HEK293T Protein-Complementation Assay for Estrogen Receptor-alpha/-alpha Homodimer (AID 2283349);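 further: hits raise fluorescence above DMSO for agonists and antagonists alike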
Method in brief: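 Protein-fragment complementation between two human ERα ligand-binding domains (aa 310-547) in stably transfected HEK293T cells was monitored after 24 h treatment, using fluorescence intensity relative to vehicle controls.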

[4] = molecular target: Estrogen receptor (Homo sapiens) (UniProt P03372); assay: OT_ER_ERaERa_0480: Odyssey Thera (OT) 8-hour HEK293T Protein-Complementation Assay for Estrogen Receptor-alpha/-alpha Homodimer (AID 2283351);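 further: rise in fluorescence from reassembled reporter fragments on ERα LBD homodimer in nucleus or whole cell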
Method in brief: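 HEK293T cells stably expressing the human ERα ligand-binding domain (aa 310-547) as a homodimer PCA were dosed with compound for 8 h. Gain of fluorescence intensity versus DMSO vehicle was read by laser scanning cytometry.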

[5] = molecular target: chimpanzee Androgen Receptor (AR), AR (gene 747460) (UniProt O97775); assay: NVS_NR_cAR: NovaScreen (NVS) Nuclear Receptor Binding Assay for chimpanzee Androgen Receptor (AR) (AID 2283346);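 further: radioligand displacement from AR measured by scintillation counting in a cell-free assay; a loss of bound radioligand signal versus DMSO counts as binding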
Chain of chimpanzee Androgen Receptor (AR), AR (gene 747460) (O97775 whole entry, looked up): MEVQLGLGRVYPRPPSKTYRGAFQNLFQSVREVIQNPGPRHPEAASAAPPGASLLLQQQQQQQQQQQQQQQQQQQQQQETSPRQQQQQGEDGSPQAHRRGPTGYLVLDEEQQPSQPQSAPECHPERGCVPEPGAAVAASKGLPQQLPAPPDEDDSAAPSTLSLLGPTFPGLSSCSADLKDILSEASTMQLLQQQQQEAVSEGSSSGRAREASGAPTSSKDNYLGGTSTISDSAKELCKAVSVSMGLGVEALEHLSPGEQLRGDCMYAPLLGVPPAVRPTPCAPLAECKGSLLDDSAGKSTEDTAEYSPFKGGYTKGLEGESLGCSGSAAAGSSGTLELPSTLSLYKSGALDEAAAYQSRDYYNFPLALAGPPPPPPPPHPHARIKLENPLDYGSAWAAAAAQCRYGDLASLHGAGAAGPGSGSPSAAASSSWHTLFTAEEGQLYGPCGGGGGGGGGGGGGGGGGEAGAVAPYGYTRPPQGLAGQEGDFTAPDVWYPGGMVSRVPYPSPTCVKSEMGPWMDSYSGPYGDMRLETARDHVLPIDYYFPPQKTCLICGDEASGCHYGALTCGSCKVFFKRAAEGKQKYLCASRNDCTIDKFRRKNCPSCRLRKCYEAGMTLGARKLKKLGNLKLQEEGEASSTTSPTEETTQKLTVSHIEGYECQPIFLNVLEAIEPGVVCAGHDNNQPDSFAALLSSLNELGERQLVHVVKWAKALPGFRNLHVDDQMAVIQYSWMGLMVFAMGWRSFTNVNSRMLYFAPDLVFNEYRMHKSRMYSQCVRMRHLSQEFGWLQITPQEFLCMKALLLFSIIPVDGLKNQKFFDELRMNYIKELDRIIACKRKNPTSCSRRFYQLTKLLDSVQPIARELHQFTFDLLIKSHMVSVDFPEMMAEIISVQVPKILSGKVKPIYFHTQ
Method in brief: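 Cell-free competition binding with insect-cell (Sf9/Sf21) extracted chimpanzee AR; scintillation signal from lysate at 72 h. Screened in duplicate at 25 uM, then concentration-response for actives; fitting relative to DMSO.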

[6] = molecular target: rat Mineralocorticoid Receptor (MR), Nr3c2 (gene 25672) (UniProt P22199); assay: NVS_NR_rMR: NovaScreen (NVS) Nuclear Receptor Binding Assay for rat Mineralocorticoid Receptor (MR) (AID 2283355)
Chain of rat Mineralocorticoid Receptor (MR), Nr3c2 (gene 25672) (P22199 whole entry, looked up): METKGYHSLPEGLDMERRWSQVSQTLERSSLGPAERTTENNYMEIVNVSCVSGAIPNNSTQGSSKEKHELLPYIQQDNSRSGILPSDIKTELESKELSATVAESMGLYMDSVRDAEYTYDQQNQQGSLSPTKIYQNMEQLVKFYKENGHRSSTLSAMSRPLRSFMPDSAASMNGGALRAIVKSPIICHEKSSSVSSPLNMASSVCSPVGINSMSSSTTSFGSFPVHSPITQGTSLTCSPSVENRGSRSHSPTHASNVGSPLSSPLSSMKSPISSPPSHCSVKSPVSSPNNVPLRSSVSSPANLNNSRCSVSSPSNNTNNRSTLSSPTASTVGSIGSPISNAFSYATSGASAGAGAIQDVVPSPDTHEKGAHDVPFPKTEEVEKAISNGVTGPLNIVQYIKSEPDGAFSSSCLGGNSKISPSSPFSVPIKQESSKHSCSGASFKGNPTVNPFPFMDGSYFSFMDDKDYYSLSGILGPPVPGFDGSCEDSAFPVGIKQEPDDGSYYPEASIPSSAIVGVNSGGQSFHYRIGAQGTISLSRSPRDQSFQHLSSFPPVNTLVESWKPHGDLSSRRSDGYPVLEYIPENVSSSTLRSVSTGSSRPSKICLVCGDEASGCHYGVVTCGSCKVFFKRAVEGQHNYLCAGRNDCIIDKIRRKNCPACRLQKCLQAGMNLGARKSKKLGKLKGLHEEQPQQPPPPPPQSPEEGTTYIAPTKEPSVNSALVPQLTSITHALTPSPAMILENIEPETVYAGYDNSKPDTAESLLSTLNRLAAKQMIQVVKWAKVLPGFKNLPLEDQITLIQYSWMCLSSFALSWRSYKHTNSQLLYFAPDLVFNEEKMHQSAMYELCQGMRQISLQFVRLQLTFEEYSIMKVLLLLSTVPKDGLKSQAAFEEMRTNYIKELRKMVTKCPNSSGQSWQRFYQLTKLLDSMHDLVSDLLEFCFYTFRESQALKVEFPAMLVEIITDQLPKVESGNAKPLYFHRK
Method in brief: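 Adrenalectomized rat brain supernatant was dosed with test chemical, then radioligand binding was measured by scintillation counting at 24 h. Initial testing ran in duplicate at 25 uM, followed by concentration series for actives.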

[7] = molecular target: T1, Estrogen receptor (Homo sapiens) + Estrogen receptor beta (Homo sapiens) (UniProt P03372+Q92731); assay: OT_ER_ERaERb_0480: Odyssey Thera (OT) 8-hour HEK293T Protein-Complementation Assay for Estrogen Receptor-alpha/-beta Heterodimer (AID 2283352)
T1 sequence (P03372 whole entry, looked up, the tested form may be a part): as the sequence (P03372 whole entry, looked up, the tested form may be a part) above
T1 sequence (Q92731 whole entry, looked up, the tested form may be a part): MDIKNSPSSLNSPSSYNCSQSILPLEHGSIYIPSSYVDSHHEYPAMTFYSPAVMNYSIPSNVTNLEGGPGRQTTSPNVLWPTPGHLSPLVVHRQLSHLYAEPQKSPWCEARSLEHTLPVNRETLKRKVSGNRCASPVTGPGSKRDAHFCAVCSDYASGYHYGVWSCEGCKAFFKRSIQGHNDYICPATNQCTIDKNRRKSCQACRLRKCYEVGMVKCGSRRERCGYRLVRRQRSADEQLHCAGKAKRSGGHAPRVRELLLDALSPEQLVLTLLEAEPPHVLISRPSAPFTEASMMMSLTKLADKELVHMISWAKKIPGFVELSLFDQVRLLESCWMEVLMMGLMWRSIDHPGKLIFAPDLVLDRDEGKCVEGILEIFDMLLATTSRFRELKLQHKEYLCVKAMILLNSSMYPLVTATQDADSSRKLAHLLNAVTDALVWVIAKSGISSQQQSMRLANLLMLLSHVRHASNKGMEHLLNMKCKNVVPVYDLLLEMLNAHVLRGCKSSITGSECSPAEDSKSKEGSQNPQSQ
Method in brief: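 HEK293T cells expressing ER-alpha/ER-beta LBD fusions to complementary reporter fragments were dosed with compound for 8 hours. Heterodimer formation was read as increased nuclear (agonist) or nuclear plus cytoplasmic (antagonist) mean fluorescence intensity versus DMSO vehicle.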

[8] = molecular target: Androgen Receptor/SRC-1 Co-activator, AR (gene 367) (UniProt P10275); assay: OT_AR_ARSRC1_0960: Odyssey Thera (OT) 16-hour HEK293T Protein-Complementation Assay for Androgen Receptor/SRC-1 Co-activator (AID 2283353);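 further: actives raise the signal above DMSO so potency reflects increased AR and SRC-1 complex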
Method in brief: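 HEK293T cells stably expressing AR and SRC-1 fused to split Venus YFP fragments via (Gly4Ser)2 linkers were dosed for 16 h. Nuclear/cytoplasmic fluorescence ratio at 488 nm, ≥400 cells per image, fitted for gain of signal versus DMSO.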

[9] = molecular target: T1, Estrogen receptor (Homo sapiens) + Estrogen receptor beta (Homo sapiens); assay: OT_ER_ERaERb_1440: Odyssey Thera (OT) 24-hour HEK293T Protein-Complementation Assay for Estrogen Receptor-alpha/-beta Homodimer (AID 2283356);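 further: heteromer of ER alpha and ER beta binding domains; hits raise reporter fluorescence and both agonists and antagonists give an increase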
Method in brief: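 HEK293T cells stably expressing a PCA pair of ERα LBD (aa 310-547) and ERβ LBD (aa 263-489) were dosed for 24 h. Fluorescence intensity increase versus DMSO vehicle was fitted as gain-of-signal.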

[10] = molecular target: Estrogen receptor beta (Homo sapiens) (UniProt Q92731); assay: OT_ER_ERbERb_0480: Odyssey Thera (OT) 8-hour HEK293T Protein-Complementation Assay for Estrogen Receptor-beta/-beta Homodimer (AID 2283357);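 further: active means signal gain over DMSO baseline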
Chain of Estrogen receptor beta (Homo sapiens) (Q92731 whole entry, looked up, the tested form may be a part): as above
Method in brief: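 Cells (HEK293T, stable ER-beta LBD PCA pair) are treated 8 hours, fixed and Draq5-stained; signal is fluorescence intensity increase relative to vehicle, fitted in the gain direction.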

[11] = molecular target: rat Gamma-Aminobutyric Acid Type A Receptor BDZ, alpha 6 site (GABARa6), Gabra6 (gene 29708) (UniProt P30191); assay: NVS_LGIC_rGABARa6: NovaScreen (NVS) Ligand-Gated Ion Channel Assay for rat Gamma-Aminobutyric Acid Type A Receptor BDZ, alpha 6 site (GABARa6) (AID 2283339)
Chain of rat Gamma-Aminobutyric Acid Type A Receptor BDZ, alpha 6 site (GABARa6), Gabra6 (gene 29708) (P30191 whole entry, looked up): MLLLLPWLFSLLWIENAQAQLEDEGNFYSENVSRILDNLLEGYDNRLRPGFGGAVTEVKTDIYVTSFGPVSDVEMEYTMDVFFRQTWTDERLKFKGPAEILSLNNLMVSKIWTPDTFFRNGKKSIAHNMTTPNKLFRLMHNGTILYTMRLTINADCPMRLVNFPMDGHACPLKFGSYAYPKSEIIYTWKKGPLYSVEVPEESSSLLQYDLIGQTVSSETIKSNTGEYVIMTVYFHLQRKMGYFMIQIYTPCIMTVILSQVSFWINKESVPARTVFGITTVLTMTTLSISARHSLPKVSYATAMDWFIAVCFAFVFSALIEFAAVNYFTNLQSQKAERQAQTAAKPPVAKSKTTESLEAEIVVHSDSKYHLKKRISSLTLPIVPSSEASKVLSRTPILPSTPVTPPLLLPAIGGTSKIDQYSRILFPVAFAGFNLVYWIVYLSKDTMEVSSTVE
Method in brief: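 Rat cerebellar membranes; radioligand binding, filtration and scintillation counting, read 1 h after dosing. Single-concentration duplicate screen at 25 uM, then concentration-response up to 50 uM for actives; loss of signal fitted versus DMSO baseline.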

[12] = molecular target: human Peroxisome Proliferator-activated Receptor alpha (PPARa), PPARA (gene 5465) (UniProt Q07869); assay: NVS_NR_hPPARa: NovaScreen (NVS) Nuclear Receptor Binding Assay for human Peroxisome Proliferator-activated Receptor alpha (PPARa) (AID 2283359);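 further: activity means loss of TR-FRET signal versus DMSO baseline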
Chain of human Peroxisome Proliferator-activated Receptor alpha (PPARa), PPARA (gene 5465) (Q07869 whole entry, looked up): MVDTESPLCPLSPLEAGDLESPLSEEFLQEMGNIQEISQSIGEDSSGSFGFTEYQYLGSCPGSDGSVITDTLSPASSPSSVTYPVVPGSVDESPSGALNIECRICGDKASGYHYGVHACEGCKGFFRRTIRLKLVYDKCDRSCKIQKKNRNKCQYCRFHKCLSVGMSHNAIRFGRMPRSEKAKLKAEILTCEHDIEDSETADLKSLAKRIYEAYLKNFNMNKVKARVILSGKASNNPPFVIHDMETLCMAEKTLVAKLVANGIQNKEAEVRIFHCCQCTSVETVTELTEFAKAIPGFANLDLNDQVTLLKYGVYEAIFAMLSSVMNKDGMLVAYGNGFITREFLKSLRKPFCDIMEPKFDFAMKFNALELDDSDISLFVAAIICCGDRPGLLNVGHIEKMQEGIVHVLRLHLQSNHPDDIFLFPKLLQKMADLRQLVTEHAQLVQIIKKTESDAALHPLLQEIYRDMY
Method in brief: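 Chemicals were first screened in duplicate at 25 uM, and active ones were retested across concentration series. Binding was monitored by TR-FRET one hour after dosing, with decreased signal against DMSO counted as activity.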

PGR (gene 5241) = PGR (gene 5241) (UniProt P06401); assay: NVS_NR_hPR: NovaScreen (NVS) Nuclear Receptor Binding Assay for human Progestron Receptor (PR) (AID 2283360);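 further: active means loss of bound radioligand signal versus DMSO baseline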
Method in brief: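 Cell-free radioligand binding using receptor protein extracted from T47D cells, read by scintillation counting 18 hours after dosing. Loss of signal relative to DMSO baseline indicates displacement; primary screen single concentration 25 uM in duplicate, actives followed in concentration series.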

O=C(Cc1ccccc1)c1ccccc1
outcome [1]: inactive | outcome [2]: inactive | outcome [3]: inactive | outcome [4]: inactive

O=C(OC1CCCCC1)c1ccccc1C(=O)OC1CCCCC1
outcome [1]: inactive | outcome [5]: inactive | outcome [2]: inactive | AC50 [3]: 23.9 µM (active) | AC50 [4]: 35 µM (active) | outcome [6]: inactive

C=CC(=O)OCCCCCC(C)C
outcome [1]: inactive | outcome [2]: inactive | outcome [3]: inactive | outcome [4]: inactive | outcome [7]: inactive | outcome [8]: inactive | outcome [9]: inactive | outcome [10]: inactive

CN(C)N=O
outcome [11]: inactive | outcome [10]: inactive

O=[N+]([O-])c1c(Cl)c(Cl)cc(Cl)c1Cl
outcome [1]: inactive

O=C1CCCN1
outcome [2]: inactive | outcome [3]: inactive | outcome [4]: inactive

Oc1ccc(-c2ccccc2)cc1
AC50 [5]: 4.83 µM (active) | outcome [5]: inactive | AC50 [10]: 12.7 µM (active) | outcome [12]: inactive | AC50 (PGR (gene 5241)): 43.2 µM (active)

CC1(C)CCC(Cc2ccc(Cl)cc2)C1(O)Cn1cncn1 (stereo unspecified)
AC50 [5]: 6.82 µM (active) | outcome [2]: inactive | outcome [3]: inactive | outcome [4]: inactive

O=C(Nc1ccc2[nH]ccc2c1)c1cc2cc(F)ccc2n1Cc1cccc(F)c1
outcome [2]: inactive | outcome [3]: inactive | outcome [4]: inactive

Reference: PubChem BioAssay (EPA / NIEHS)
